PubChem BioAssay AID1159580 (chemical genetic matrix, 2015)
In all, about 5,500 compounds went through this assay and about 2,000 (36%) were called active. Another 18% or so got no clear call; they are omitted. No stated cut-off is given here; in the data, active means normalized growth mostly below about 0.91 (no sharp cut-off); inconclusive means no clear call, values can overlap the other calls; inactive means mostly above about 0.92. The list shows a part of the results.

Assay: chemical genetic growth profiling, strain panel (AID 1159580);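 further: tested at 20 µM; growth read once vehicle control cultures reached saturation at 30 °C; 1 = growth at the plate median or of vehicle wells; lower values mean less growth of the strain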
Settings: growth OD

Measured: normalized growth

CC(=O)OCC1=C(C(=O)O)N2C(=O)[C@@H](NC(=O)CSc3ccncc3)[C@H]2SC1
inactive: S. cerevisiae deletion strains, locus YJR043C, strain POL32, hits give low values 0.959 | S. cerevisiae deletion strains, locus YJR066W, strain TOR1, hits give low values 0.987 | S. cerevisiae deletion strains, locus YKL009W, strain mrt4, hits give low values 1 | S. cerevisiae deletion strains, locus YKL068W, hits give low values 0.982 | S. cerevisiae deletion strains, locus YKL085W, strain MDH1 (second series), hits give low values 0.975 | S. cerevisiae deletion strains, locus YKL085W, strain MDH1, hits give low values 0.975 | S. cerevisiae deletion strains, locus YKL160W, strain elf1, hits give low values 1.03 | S. cerevisiae deletion strains, locus YKR001C, strain vps1, hits give low values 0.994 | S. cerevisiae deletion strains, locus YKR026C, strain gcn3, hits give low values 1.03 | S. cerevisiae deletion strains, locus YKR091W, strain srl3, hits give low values 1.02 | S. cerevisiae deletion strains, locus YLL001W, strain dnm1, hits give low values 1.02 | S. cerevisiae deletion strains, locus YLL026W, hits give low values 1.01 | S. cerevisiae deletion strains, locus YLL041C, strain sdh2, hits give low values 1.02 | S. cerevisiae deletion strains, locus YLR027C, strain aat2, hits give low values 1.02 | S. cerevisiae deletion strains, locus YLR039C, strain RIC1, hits give low values 0.981 | S. cerevisiae deletion strains, locus YLR058C, strain SHM2, hits give low values 0.985 | S. cerevisiae deletion strains, locus YLR102C, strain apc9, hits give low values 0.988 | S. cerevisiae deletion strains, locus YLR113W, strain HOG1, hits give low values 0.974 | S. cerevisiae deletion strains, locus YLR221C, strain rsa3, hits give low values 1.03 | S. cerevisiae deletion strains, locus YLR258W, strain gsy2, hits give low values 1.01 | S. cerevisiae deletion strains, locus YLR262C, strain YPT6 (second series), hits give low values 1.07 | S. cerevisiae deletion strains, locus YLR262C, strain YPT6, hits give low values 0.926 | S. cerevisiae deletion strains, locus YLR268W, strain sec22, hits give low values 0.957 | S. cerevisiae deletion strains, locus YLR320W, strain mms22, hits give low values 1 | S. cerevisiae deletion strains, locus YLR330W, strain CHS5, hits give low values 0.98 | S. cerevisiae deletion strains, locus YLR342W, strain FKS1 (second series), hits give low values 0.986 | S. cerevisiae deletion strains, locus YLR342W, strain FKS1, hits give low values 1.03 | S. cerevisiae deletion strains, locus YLR357W, strain rsc2, hits give low values 1.05 | S. cerevisiae deletion strains, locus YLR370C, strain arc18, hits give low values 1.01 | S. cerevisiae deletion strains, locus YLR371W, strain rom2, hits give low values 0.994 | S. cerevisiae deletion strains, locus YLR384C, strain iki3, hits give low values 1.04 | S. cerevisiae deletion strains, locus YLR418C, strain cdc73, hits give low values 1.05 | S. cerevisiae deletion strains, locus YML016C, strain PPZ1, hits give low values 0.987 | S. cerevisiae deletion strains, locus YML032C, strain rad52, hits give low values 0.992 | S. cerevisiae deletion strains, locus YML120C, strain ndi1, hits give low values 1.03 | S. cerevisiae deletion strains, locus YML124C, strain tub3, hits give low values 0.994 | S. cerevisiae deletion strains, locus YMR058W, strain fet3, hits give low values 1.01 | S. cerevisiae deletion strains, locus YMR078C, strain ctf18, hits give low values 0.987 | S. cerevisiae deletion strains, locus YMR125W, strain sto1, hits give low values 1.02 | S. cerevisiae deletion strains, locus YMR129W, hits give low values 1.02 | S. cerevisiae deletion strains, locus YMR205C, strain PFK2, hits give low values 1.02 | S. cerevisiae deletion strains, locus YMR223W, strain ubp8, hits give low values 1.01 | S. cerevisiae deletion strains, locus YMR231W, strain pep5, hits give low values 1.01 | S. cerevisiae deletion strains, locus YMR263W, strain SAP30, hits give low values 1 | S. cerevisiae deletion strains, locus YMR307W, strain GAS1, hits give low values 0.972 | S. cerevisiae deletion strains, locus YNL067W, strain RPL9B, hits give low values 1.01 | S. cerevisiae deletion strains, locus YNL071W, strain lat1, hits give low values 1.01 | S. cerevisiae deletion strains, locus YNL183C, strain NPR1, hits give low values 0.924 | S. cerevisiae deletion strains, locus YNL209W, strain ssb2, hits give low values 1.02 | S. cerevisiae deletion strains, locus YNL233W, strain BNI4, hits give low values 1.02 | S. cerevisiae deletion strains, locus YNL248C, strain rpa49, hits give low values 1.02 | S. cerevisiae deletion strains, locus YNL250W, strain rad50, hits give low values 0.99 | S. cerevisiae deletion strains, locus YNL271C, strain bni1, hits give low values 1 | S. cerevisiae deletion strains, locus YNL298W, strain CLA4, hits give low values 0.992 | S. cerevisiae deletion strains, locus YNL307C, strain MCK1, hits give low values 0.993 | S. cerevisiae deletion strains, locus YNL322C, strain KRE1 (second series), hits give low values 1.03 | S. cerevisiae deletion strains, locus YNL322C, strain KRE1, hits give low values 0.997 | S. cerevisiae deletion strains, locus YNR049C, strain mso1, hits give low values 1.02 | S. cerevisiae deletion strains, locus YNR052C, strain pop2, hits give low values 0.991 | S. cerevisiae deletion strains, locus YOL012C, strain htz1 0.881 | S. cerevisiae deletion strains, locus YOL147C, strain pex11, hits give low values 1 | S. cerevisiae deletion strains, locus YOR001W, strain rrp6, hits give low values 1.04 | S. cerevisiae deletion strains, locus YOR061W, strain CKA2, hits give low values 0.969 | S. cerevisiae deletion strains, locus YOR069W, strain VPS5, hits give low values 0.985 | S. cerevisiae deletion strains, locus YOR070C, strain gyp1, hits give low values 1.01 | S. cerevisiae deletion strains, locus YOR080W, strain dia2, hits give low values 1.05 | S. cerevisiae deletion strains, locus YOR083W, strain WHI5, hits give low values 1.05 | S. cerevisiae deletion strains, locus YOR106W, strain vam3, hits give low values 1.05 | S. cerevisiae deletion strains, locus YOR136W, strain idh2, hits give low values 0.983 | S. cerevisiae deletion strains, locus YOR144C, strain elg1, hits give low values 0.985 | S. cerevisiae deletion strains, locus YOR184W, strain ser1, hits give low values 0.995 | S. cerevisiae deletion strains, locus YOR231W, strain MKK1, hits give low values 0.985 | S. cerevisiae deletion strains, locus YOR265W, strain rbl2, hits give low values 1.02 | S. cerevisiae deletion strains, locus YOR270C, strain vph1, hits give low values 1.07 | S. cerevisiae deletion strains, locus YOR290C, strain snf2, hits give low values 0.998 | S. cerevisiae deletion strains, locus YOR316C, strain cot1, hits give low values 0.981 | S. cerevisiae deletion strains, locus YPL051W, strain arl3, hits give low values 1.04 | S. cerevisiae deletion strains, locus YPL078C, strain atp4, hits give low values 1.05 | S. cerevisiae deletion strains, locus YPL106C, strain sse1, hits give low values 1.02 | S. cerevisiae deletion strains, locus YPL240C, strain hsp82, hits give low values 1.02 | S. cerevisiae deletion strains, locus YPL241C, strain CIN2, hits give low values 0.988 | S. cerevisiae deletion strains, locus YPL256C, strain CLN2, hits give low values 1.01 | S. cerevisiae deletion strains, locus YPR119W, strain clb2, hits give low values 0.982 | S. cerevisiae deletion strains, locus YPR141C, strain kar3, hits give low values 0.991 | S. cerevisiae deletion strains, locus YPR163C, strain tif3, hits give low values 0.991 | S. cerevisiae deletion strains, locus YPR167C, strain met16, hits give low values 1 | S. cerevisiae deletion strains, strain wtn01, hits give low values 0.995 | S. cerevisiae strains, strain wild type, hits give low values 0.982
